Results on 1 sequence are retold here after PMC7862700, “An all-to-all approach to the identification of sequence-specific readers for epigenetic DNA modifications on cytosine”.

What all share (assay): DAPPL (digital affinity profiling via proximity ligation, sequencing); 10 mM Tris-HCl pH 7.5, 50 mM NaCl, 1 mM DTT, 4% glycerol, room temperature, 30 min; GST-TFs on glutathione beads, 16-mer random dsDNA library, 0.1% formaldehyde crosslink after washing; high values mean tight binding
The target of experiment [1] is T1, FEV (Homo sapiens, UniProt Q99581 1-238).
T1 sequence: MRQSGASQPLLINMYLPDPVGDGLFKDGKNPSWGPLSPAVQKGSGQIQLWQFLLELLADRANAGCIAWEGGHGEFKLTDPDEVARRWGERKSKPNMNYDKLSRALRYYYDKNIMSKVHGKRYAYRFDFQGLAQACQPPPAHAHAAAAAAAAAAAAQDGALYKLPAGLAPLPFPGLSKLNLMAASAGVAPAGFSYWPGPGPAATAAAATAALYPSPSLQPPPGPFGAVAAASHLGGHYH
The note with it: protein: recombinant; tags: N-terminal GST; dsDNA, one strand shown. A digest of the protocol: (§1)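 Binding signal is each hexamer's read frequency for a factor divided by its frequency in the tag-only sample. The factors were GST-fused human transcription factors from yeast, captured on glutathione beads, DNA-barcoded and pooled with that sample. Pools were incubated with 200 nmole of a random double-stranded 16-mer DNA library in Tris/NaCl/DTT/glycerol buffer at room temperature for 30 min, then washed, crosslinked with 0.1% formaldehyde, proximity-ligated with BsaI/T4 ligase (1 h, 37 °C), PCR-amplified and sequenced on an Illumina NextSeq500.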

Experiment [2] addresses ETV5 (Homo sapiens, UniProt P41161 1-510). Conditions: protein: recombinant; tags: N-terminal GST; dsDNA, one strand shown. In outline:
as §1

In experiment [3] the target is HSF1 (Homo sapiens, UniProt Q00613 1-529). The note with it: protein: recombinant; tags: N-terminal GST; chain copies: 3; dsDNA, one strand shown. A digest of the protocol: as §1
Experiment [4] concerns the target T2, SPIC (Homo sapiens, UniProt Q8N5J4 1-248).
T2 sequence: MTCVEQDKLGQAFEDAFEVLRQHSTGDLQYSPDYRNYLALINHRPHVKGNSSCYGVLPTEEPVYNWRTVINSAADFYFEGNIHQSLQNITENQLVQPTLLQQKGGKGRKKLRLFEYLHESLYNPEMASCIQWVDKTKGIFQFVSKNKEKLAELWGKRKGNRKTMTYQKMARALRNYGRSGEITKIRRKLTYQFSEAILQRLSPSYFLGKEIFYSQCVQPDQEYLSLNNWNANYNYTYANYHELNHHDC
Conditions: protein: recombinant; tags: N-terminal GST; dsDNA, one strand shown. A digest of the protocol: as §1

Experiment [5] deals with ELF4 (Homo sapiens, UniProt Q99607 1-663). The note with it: protein: recombinant; tags: N-terminal GST; dsDNA, one strand shown. In outline:
as §1

The target of experiment [6] is T3, ELK4 (Homo sapiens, UniProt P28324-2 1-405).
T3 sequence: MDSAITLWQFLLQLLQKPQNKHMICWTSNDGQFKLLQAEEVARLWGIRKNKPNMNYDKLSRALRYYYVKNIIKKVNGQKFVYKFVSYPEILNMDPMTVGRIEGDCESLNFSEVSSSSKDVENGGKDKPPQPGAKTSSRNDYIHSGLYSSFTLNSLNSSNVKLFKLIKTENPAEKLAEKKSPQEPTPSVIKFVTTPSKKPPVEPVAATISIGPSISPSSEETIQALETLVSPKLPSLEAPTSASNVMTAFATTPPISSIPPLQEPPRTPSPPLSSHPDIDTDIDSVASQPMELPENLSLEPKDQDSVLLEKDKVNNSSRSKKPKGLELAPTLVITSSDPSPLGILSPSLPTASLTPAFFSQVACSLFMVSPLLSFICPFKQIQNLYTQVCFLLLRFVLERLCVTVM
Conditions: protein: recombinant; tags: N-terminal GST; dsDNA, one strand shown. A digest of the protocol:
as §1

For experiment [7], the target named is T4, ETV2 (Homo sapiens, UniProt O00321 1-342).
T4 sequence: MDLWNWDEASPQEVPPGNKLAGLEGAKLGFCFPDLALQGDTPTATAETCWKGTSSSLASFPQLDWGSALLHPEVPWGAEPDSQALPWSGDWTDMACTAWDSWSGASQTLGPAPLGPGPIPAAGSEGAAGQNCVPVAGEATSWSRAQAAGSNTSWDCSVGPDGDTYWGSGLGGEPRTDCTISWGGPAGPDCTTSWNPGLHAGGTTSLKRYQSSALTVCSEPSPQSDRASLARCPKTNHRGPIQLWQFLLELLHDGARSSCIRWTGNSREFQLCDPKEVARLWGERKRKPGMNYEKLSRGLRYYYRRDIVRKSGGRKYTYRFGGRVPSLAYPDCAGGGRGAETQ
The note with it: protein: recombinant; tags: N-terminal GST; dsDNA, one strand shown. In outline: as §1

The target in experiment [8] is T5, ELF3 (Homo sapiens, UniProt P78545 1-371).
T5 sequence: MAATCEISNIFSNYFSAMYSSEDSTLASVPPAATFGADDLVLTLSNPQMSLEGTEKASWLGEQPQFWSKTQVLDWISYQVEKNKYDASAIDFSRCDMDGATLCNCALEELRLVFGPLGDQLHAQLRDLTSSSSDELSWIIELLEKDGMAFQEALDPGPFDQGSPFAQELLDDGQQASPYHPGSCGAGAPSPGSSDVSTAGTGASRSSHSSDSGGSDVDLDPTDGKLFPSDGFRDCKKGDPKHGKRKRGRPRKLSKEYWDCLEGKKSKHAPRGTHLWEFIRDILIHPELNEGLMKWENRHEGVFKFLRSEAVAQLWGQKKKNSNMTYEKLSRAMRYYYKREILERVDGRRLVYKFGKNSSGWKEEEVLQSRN
Conditions: protein: recombinant; tags: N-terminal GST; dsDNA, one strand shown. In outline: as §1

The target of experiment [9] is CRX (Homo sapiens, UniProt O43186 1-299). Conditions: protein: recombinant; tags: N-terminal GST; dsDNA, one strand shown. A digest of the protocol: as §1
Experiment [10] deals with ETV1 (Homo sapiens, UniProt P50549 1-477). Conditions: protein: recombinant; tags: N-terminal GST; dsDNA, one strand shown. A digest of the protocol:
as §1

Experiment [11] has as its target T6, ERF (Homo sapiens, UniProt P50548 1-548).
T6 sequence: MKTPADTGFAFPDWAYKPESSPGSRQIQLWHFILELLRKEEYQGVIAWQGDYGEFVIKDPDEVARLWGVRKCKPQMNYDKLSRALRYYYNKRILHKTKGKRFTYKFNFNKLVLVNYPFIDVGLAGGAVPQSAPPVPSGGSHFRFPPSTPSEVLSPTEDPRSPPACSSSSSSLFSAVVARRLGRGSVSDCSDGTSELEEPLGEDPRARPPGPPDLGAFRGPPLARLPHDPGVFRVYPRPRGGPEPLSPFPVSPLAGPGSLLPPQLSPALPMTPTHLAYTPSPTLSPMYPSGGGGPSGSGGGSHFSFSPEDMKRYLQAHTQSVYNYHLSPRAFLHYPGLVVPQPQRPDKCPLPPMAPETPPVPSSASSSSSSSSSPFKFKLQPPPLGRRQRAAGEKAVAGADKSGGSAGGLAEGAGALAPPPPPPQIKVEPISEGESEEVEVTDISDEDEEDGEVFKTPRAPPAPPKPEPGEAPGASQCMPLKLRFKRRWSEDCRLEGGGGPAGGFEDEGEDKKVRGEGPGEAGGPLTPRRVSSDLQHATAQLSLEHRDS
Conditions: protein: recombinant; tags: N-terminal GST; dsDNA, one strand shown. In outline: as §1

For experiment [12], the target named is T7, ETV3L (Homo sapiens, UniProt Q6ZN32 1-361).
T7 sequence: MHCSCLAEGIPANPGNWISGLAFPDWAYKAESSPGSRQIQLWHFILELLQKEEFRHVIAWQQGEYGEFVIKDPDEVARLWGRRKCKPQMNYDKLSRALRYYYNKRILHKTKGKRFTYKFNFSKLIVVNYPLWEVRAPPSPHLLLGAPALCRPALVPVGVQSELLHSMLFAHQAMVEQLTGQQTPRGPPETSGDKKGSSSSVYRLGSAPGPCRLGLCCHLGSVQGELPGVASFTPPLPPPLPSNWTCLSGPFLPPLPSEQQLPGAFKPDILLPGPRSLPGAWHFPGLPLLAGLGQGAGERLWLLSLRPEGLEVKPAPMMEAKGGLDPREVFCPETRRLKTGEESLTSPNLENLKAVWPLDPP
Conditions: protein: recombinant; tags: N-terminal GST; dsDNA, one strand shown. A digest of the protocol:
as §1

Experiment [13] concerns the target T8, ETS2 (Homo sapiens, UniProt P15036 1-469).
T8 sequence: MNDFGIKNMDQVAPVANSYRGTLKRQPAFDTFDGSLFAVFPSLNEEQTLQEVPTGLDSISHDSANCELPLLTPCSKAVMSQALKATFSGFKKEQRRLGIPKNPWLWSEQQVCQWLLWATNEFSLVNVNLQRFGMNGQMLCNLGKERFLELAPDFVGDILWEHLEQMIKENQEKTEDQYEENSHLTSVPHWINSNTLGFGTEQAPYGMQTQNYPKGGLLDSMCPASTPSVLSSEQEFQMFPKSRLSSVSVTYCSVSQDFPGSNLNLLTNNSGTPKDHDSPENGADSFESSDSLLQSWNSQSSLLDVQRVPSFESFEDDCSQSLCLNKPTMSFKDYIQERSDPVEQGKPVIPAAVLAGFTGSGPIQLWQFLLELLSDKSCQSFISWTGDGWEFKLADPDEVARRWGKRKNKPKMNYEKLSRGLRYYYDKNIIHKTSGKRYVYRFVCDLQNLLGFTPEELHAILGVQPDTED
Conditions: protein: recombinant; tags: N-terminal GST; dsDNA, one strand shown. A digest of the protocol:
as §1

The target of experiment [14] is T9, SPDEF (Homo sapiens, UniProt O95238 1-335).
T9 sequence: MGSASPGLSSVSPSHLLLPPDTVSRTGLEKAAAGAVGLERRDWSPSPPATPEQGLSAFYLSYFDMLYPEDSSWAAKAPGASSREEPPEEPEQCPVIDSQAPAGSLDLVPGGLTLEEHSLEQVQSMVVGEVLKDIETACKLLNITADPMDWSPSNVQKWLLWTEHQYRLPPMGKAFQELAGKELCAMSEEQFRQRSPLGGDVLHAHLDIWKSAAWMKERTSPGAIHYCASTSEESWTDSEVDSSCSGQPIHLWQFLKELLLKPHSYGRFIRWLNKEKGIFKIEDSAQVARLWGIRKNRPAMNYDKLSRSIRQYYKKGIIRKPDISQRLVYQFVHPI
Conditions: protein: recombinant; tags: N-terminal GST; dsDNA, one strand shown. A digest of the protocol: as §1

Experiment [15] has as its target T10, ETV7 (Homo sapiens, UniProt Q9Y603 1-341).
T10 sequence: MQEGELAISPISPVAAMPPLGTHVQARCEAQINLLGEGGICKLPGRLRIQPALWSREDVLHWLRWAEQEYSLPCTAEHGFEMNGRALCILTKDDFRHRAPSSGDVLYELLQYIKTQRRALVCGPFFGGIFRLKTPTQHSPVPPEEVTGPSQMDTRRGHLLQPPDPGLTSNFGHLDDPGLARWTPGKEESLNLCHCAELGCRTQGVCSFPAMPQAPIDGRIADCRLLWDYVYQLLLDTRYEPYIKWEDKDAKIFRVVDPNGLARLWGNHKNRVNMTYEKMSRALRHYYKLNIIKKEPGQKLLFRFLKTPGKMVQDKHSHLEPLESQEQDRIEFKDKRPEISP
The note with it: protein: recombinant; tags: N-terminal GST; dsDNA, one strand shown. A digest of the protocol:
as §1

Experiment [16] concerns the target T11, ELF5 (Homo sapiens, UniProt Q9UKW6-2 1-255).
T11 sequence: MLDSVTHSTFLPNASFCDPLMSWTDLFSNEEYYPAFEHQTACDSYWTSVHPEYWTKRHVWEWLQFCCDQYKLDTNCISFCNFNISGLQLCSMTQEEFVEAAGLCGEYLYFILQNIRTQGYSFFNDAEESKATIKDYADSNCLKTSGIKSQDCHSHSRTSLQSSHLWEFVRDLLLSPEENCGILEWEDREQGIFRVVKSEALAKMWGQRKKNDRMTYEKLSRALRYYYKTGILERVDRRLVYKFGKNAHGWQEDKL
Conditions: protein: recombinant; tags: N-terminal GST; dsDNA, one strand shown. A digest of the protocol: as §1

The target in experiment [17] is T12, ETV3 (Homo sapiens, UniProt P41162-2 1-143).
T12 sequence: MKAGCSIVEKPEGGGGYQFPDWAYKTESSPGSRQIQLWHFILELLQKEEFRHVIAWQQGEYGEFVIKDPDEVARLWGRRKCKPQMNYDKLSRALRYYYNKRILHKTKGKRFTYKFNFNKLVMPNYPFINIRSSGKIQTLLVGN
Conditions: protein: recombinant; tags: N-terminal GST; dsDNA, one strand shown. In outline: as §1

Experiment [18] deals with ETV6 (Homo sapiens, UniProt P41212 1-452). Conditions: protein: recombinant; tags: N-terminal GST; dsDNA, one strand shown. In outline: as §1
Chain of ETV6 (P41212 whole entry): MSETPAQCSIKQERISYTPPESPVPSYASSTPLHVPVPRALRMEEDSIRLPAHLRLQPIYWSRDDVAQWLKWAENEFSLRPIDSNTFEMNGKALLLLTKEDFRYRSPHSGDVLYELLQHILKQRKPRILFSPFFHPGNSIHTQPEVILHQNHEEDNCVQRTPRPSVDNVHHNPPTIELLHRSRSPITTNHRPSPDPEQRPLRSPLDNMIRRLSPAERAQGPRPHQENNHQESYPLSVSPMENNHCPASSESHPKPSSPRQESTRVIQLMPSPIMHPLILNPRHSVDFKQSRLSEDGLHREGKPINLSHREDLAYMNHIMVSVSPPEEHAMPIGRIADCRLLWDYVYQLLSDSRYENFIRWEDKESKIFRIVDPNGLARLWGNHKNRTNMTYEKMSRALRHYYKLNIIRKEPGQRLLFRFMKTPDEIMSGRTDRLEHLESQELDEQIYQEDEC

Chain of HSF1 (Q00613 whole entry): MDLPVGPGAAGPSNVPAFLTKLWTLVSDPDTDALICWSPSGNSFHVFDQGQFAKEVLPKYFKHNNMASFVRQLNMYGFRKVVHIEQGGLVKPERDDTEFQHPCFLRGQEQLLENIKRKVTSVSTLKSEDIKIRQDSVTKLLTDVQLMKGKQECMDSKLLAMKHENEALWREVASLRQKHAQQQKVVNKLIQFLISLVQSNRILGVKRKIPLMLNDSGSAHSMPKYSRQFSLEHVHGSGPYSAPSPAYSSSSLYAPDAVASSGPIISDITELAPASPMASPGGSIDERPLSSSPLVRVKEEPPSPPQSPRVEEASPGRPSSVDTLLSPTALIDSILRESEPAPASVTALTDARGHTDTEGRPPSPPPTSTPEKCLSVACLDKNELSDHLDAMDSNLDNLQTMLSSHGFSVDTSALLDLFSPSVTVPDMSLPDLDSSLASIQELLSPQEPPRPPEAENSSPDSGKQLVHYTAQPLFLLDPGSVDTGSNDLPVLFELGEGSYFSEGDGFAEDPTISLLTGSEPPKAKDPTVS
Chain of ETV1 (P50549 whole entry): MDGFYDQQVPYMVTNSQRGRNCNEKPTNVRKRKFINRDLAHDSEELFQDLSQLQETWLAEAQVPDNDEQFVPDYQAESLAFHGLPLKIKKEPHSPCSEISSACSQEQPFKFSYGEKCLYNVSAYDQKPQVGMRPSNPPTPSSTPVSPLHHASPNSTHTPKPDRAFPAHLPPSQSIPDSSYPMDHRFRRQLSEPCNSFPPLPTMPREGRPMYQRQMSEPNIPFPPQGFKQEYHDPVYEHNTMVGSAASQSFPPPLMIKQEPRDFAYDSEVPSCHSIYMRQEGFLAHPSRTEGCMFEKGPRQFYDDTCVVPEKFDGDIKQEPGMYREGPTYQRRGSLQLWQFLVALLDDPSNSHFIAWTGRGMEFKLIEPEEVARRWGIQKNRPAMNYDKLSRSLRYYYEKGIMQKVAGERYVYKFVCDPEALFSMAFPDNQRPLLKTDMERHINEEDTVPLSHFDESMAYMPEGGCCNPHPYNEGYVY
Chain of CRX (O43186 whole entry): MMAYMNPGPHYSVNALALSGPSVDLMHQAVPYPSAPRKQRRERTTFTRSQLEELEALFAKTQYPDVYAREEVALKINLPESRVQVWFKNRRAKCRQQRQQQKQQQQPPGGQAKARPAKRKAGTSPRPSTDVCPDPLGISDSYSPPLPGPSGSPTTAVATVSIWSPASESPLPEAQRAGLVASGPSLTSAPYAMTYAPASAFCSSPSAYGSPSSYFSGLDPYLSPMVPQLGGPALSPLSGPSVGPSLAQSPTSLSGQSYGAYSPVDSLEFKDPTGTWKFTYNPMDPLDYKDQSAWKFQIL
Chain of ETV5 (P41161 whole entry): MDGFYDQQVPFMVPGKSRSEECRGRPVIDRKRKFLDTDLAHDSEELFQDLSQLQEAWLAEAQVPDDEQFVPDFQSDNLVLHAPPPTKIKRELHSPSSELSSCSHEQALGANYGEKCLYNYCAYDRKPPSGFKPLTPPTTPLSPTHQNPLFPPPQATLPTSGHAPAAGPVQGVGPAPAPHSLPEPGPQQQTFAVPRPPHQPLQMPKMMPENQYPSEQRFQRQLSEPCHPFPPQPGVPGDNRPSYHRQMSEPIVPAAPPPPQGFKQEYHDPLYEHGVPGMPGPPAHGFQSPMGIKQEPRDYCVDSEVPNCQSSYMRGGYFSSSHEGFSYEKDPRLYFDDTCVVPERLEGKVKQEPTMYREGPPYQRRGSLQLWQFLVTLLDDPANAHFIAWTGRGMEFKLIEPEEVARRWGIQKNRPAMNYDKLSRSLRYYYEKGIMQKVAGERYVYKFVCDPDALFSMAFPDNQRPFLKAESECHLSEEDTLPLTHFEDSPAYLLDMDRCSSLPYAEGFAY
Chain of ELF4 (Q99607 whole entry): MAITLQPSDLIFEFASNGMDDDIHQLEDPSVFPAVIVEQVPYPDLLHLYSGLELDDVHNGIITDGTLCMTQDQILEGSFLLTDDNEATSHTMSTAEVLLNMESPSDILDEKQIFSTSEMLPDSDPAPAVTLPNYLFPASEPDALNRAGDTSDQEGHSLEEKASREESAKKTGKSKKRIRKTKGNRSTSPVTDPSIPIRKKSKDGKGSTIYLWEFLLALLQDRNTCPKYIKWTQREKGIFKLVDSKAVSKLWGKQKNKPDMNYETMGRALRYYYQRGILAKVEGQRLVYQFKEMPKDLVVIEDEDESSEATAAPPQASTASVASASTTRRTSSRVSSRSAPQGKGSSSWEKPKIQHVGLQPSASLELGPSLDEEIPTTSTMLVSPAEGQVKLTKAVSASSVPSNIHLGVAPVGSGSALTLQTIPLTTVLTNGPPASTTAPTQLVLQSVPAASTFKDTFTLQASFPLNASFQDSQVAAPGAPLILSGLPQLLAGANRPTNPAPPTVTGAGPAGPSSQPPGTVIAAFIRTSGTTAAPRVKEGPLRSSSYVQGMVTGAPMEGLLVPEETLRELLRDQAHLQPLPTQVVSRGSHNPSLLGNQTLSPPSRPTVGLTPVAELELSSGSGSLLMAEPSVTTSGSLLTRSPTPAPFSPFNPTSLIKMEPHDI

In the case of TACCCG, the binding signal in experiment [1] was 1.39 fold enrichment (6-mer frequency, TF over GST control); in experiment [2], 1.5 fold enrichment (6-mer frequency, TF over GST control); in [3], 1.25 fold enrichment (6-mer frequency, TF over GST control); in experiment [4], 1.55 fold enrichment (6-mer frequency, TF over GST control); in [5], 1.4 fold enrichment (6-mer frequency, TF over GST control); in experiment [6] it was 1.55 fold enrichment (6-mer frequency, TF over GST control). For the same sequence, the binding signal in [7] is 1.44 fold enrichment (6-mer frequency, TF over GST control); in experiment [8] it was 1.34 fold enrichment (6-mer frequency, TF over GST control); in experiment [9] it was 1.29 fold enrichment (6-mer frequency, TF over GST control); in experiment [10], 1.55 fold enrichment (6-mer frequency, TF over GST control); in experiment [11], 1.41 fold enrichment (6-mer frequency, TF over GST control); in experiment [12] it was 1.56 fold enrichment (6-mer frequency, TF over GST control). The binding signal was 1.42 fold enrichment (6-mer frequency, TF over GST control) in experiment [13]; 1.59 fold enrichment (6-mer frequency, TF over GST control) in experiment [14]; 1.43 fold enrichment (6-mer frequency, TF over GST control) in experiment [15]; 1.5 fold enrichment (6-mer frequency, TF over GST control) in [16]; 1.47 fold enrichment (6-mer frequency, TF over GST control) in experiment [17]; 1.5 fold enrichment (6-mer frequency, TF over GST control) in [18].
